Several values for one entry are separate records, joined by “and”; a condition that tells them apart may be missing. Equal values may be shown once. Results filed as inconclusive are left out. A call without a number means that no potency is given here. The source holds several records for some structures; these can differ, active in one and inactive in another. Activity calls are given as the source filed them. Unless noted, calls come from the whole dose curve; as a rule, active = well fitted curve in the direction sought with a large enough effect in the repeat runs; inconclusive = weak or mixed curves; inactive = no such curve, though single readings can be large; an effect the other way counts as inactive or inconclusive. Positions of bridges follow the written chain, without caps; N, C: chain ends. Residues, ends and D or L forms follow the SMILES beside them.
Key:
[1] = qHTS assay to identify aromatase inhibitors - cell viability counter screen (AID 743084);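 note: cells stimulated with testosterone during compound exposure; nearly all actives have a fitted effect of over 55% in size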; note: potency is the fitted concentration of half-maximal effect
[2] = molecular target: Aryl hydrocarbon receptor (Homo sapiens) (UniProt P35869); experiment: qHTS assay to identify small molecule that activate the aryl hydrocarbon receptor (AhR) signaling pathway (AID 743085); note: nearly all actives have a fitted effect of over 15% in size; note: potency is the fitted concentration of half-maximal effect;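 for activation: HG2L7.5c1 human HepG2 liver cells with stably integrated DRE-driven firefly reporter; series mostly up to about 70 µM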
Sequence of Aryl hydrocarbon receptor (Homo sapiens) (P35869 whole entry, looked up): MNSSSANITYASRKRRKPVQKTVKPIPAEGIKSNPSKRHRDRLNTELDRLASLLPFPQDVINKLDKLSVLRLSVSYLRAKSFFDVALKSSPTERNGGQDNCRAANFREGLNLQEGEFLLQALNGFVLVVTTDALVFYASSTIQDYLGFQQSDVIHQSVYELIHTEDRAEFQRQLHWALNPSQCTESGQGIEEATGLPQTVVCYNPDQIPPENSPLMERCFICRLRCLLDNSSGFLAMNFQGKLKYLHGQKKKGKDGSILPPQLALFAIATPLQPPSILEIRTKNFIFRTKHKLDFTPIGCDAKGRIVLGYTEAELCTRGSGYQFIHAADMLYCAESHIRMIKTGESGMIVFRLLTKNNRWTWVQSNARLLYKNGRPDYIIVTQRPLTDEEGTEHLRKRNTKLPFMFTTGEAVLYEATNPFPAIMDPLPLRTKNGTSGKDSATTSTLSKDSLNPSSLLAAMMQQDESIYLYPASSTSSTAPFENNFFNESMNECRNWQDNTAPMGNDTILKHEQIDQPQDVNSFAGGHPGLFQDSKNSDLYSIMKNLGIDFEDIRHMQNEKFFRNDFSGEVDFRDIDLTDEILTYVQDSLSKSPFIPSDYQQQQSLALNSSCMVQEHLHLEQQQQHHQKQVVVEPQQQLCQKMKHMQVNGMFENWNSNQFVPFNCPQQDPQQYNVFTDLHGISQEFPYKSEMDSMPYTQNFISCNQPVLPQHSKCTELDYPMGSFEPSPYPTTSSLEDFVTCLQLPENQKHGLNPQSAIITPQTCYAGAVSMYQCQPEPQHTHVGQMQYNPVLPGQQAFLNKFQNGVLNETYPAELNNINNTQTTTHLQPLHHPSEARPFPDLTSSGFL
Procedure, shortened: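 HepG2 cells (HG2L7.5c1) stably carrying a firefly luciferase reporter driven by 20 dioxin responsive elements were exposed to compound for 24 h at 37C after a 5 h settling period; luminescence rise (ONE-Glo) indicated activation.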

[3] = qHTS assay to identify small molecule that activate the aryl hydrocarbon receptor (AhR) signaling pathway - cell viability counter screen (AID 743086); note: nearly all actives have a fitted effect of over 45% in size; note: potency is the fitted concentration of half-maximal effect
Procedure, shortened: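 HepG2-AhR-luc (HG2L7.5c1) cells, 4000/well, treated 24 h at 37 C with compound; viability measured as CellTiter-Fluor fluorescence after 30 min in the same wells as the luciferase read.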

[4] = molecular target: Peroxisome proliferator-activated receptor gamma (Homo sapiens) (UniProt P37231); experiment: qHTS assay to identify small molecule agonists of the peroxisome proliferator-activated receptor gamma (PPARg) signaling pathway (AID 743094; active = well fitted activation curve with a large enough effect in the signal ratio in the repeat runs, not every such curve was filed as active; the % refers to the signal ratio)
Sequence of Peroxisome proliferator-activated receptor gamma (Homo sapiens) (P37231 whole entry, looked up): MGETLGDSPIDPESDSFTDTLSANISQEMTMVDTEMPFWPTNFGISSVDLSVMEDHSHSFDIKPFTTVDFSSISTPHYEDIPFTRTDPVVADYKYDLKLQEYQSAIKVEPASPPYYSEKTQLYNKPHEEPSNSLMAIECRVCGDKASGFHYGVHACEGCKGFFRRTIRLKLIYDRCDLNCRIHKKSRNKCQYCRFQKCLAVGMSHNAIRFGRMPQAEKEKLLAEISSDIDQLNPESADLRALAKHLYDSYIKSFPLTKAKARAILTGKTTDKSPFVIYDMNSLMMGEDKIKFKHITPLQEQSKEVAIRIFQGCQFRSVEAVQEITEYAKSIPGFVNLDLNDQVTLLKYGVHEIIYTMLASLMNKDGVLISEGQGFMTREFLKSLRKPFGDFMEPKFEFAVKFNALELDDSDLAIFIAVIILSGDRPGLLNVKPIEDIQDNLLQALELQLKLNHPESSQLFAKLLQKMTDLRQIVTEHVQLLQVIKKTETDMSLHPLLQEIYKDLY
Procedure, shortened: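 Cells from the PPARg UAS-bla HEK293H line are plated and incubated 5 h at 37C. Compounds in DMSO are pinned in and left 17 h at 37C. LiveBLAzer B/G substrate is then added for 1 h at room temperature before fluorescence is measured.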

[5] = molecular target: Nuclear receptor subfamily 1 group I member 2 (Rattus norvegicus) (UniProt Q9R1A7); experiment: Rat pregnane X receptor (rPXR) activation by small molecules, qHTS assay (AID 1346983); conditions: rPXR luciferase reporter cells, One-Glo luminescence, 24 h; max activation: stronger effect = higher value; note: nearly all actives have a fitted effect of over 20% in size
Sequence of Nuclear receptor subfamily 1 group I member 2 (Rattus norvegicus) (Q9R1A7 whole entry, looked up): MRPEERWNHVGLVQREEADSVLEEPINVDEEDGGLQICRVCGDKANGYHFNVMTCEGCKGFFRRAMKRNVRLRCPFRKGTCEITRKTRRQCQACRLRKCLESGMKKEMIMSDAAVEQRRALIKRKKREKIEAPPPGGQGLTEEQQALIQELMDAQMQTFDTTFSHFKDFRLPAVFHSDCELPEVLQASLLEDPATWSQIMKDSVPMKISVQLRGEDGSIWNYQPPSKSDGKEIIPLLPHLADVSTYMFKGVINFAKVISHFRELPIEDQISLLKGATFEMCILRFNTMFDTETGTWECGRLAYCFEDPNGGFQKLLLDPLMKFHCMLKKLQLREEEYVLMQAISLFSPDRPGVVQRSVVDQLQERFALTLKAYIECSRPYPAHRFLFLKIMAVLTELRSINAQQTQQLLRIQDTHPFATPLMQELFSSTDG
Procedure, shortened: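 Cell-based rPXR activation assay: rPXR cells, 2,000 per well, rested 5hr at 37 C, then exposed to compounds in DMSO for 24 hr at 37 C. Luciferase activity read by One-Glo luminescence after 30 min at room temperature.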

[6] = molecular target: Nuclear receptor subfamily 1 group I member 2 (Homo sapiens) (UniProt O75469); experiment: CYP3A4 induction through human pregnane X receptor (PXR) by small molecules, qHTS assay (AID 1346984); note: nearly all actives have a fitted effect of over 40% in size; note: potency is the fitted concentration of half-maximal effect
Procedure, shortened: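 Quantitative HTS in DPX-2 cells, i.e. HepG2 transfected with PXR response element and CYP3A4-promoter luciferase. Compounds in DMSO incubated 24hr at 37C; then P450-Glo CYP3A4 substrate, 3uM final, 3hr; One-Glo luminescence.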

[7] = molecular target: Nuclear receptor subfamily 1 group I member 2 (Homo sapiens) (UniProt O75469); experiment: Human pregnane X receptor (PXR) activation by small molecules, qHTS assay (AID 1346985); note: nearly all actives have a fitted effect of over 40% in size; note: potency is the fitted concentration of half-maximal effect
Procedure, shortened: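 DPX-2 cells (HepG2 co-transfected with a PXR response element and a CYP3A4-promoter luciferase construct) were seeded at 2,000 per well, rested 5 hr at 37C, then exposed to DMSO-dissolved compounds for 24 hr. Activation was read as luciferase luminescence.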

[8] = qHTS assay to identify small molecule phospholipidosis (PLD) inducers (AID 1259344; active = well fitted curve in the direction sought with a large enough effect; an effect the other way counts as inactive or inconclusive)
Procedure, shortened: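 Image-based: LipidTOX Red pit count/intensity per well and per cell; HepG2, 24 h compound at 37 C, PFA fixation, Hoechst counterstain.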

Q: Which results are given for `CC(C)(C)NC[C@H](O)COc1ccccc1C1CCCC1`?
A: Potency [1]: inactive; Potency [2]: inactive; Potency [3]: inactive; Potency [4]: inactive; max activation [5]: -2.28% (inactive); Potency [6]: inactive; Potency [7]: inactive

Q: With `O=C(Cn1c(=O)sc2ccc(Cl)cc21)N1CCN(CCO)CC1` as the molecule, how does the Potency [1] read?
A: inactive

Q: And the Potency [4]?
A: inactive

Q: What about the PLD induction [8] of the same molecule?
A: 3.19% [at 7.66 µM] (inactive)

Q: With `Nc1ccc(S(=O)(=O)Nc2ncccn2)cc1` as the molecule, how does the max activation [5] read?
A: -1.29% (inactive)

Q: What about the Potency [6] of the same molecule?
A: inactive

Q: And the Potency [7]?
A: inactive

Q: What does the source list for `CN1CCN(CCCN2c3ccccc3Sc3ccccc32)CC1`?
A: Potency [2]: inactive; Potency [4]: inactive; Potency [8]: inactive

Q: With `C[C@H]1C[C@H]2[C@@H]3CCC4=CC(=O)C=C[C@]4(C)[C@@]3(F)[C@@H](O)C[C@]2(C)[C@@]1(O)C(=O)CCl` as the molecule, how does the Potency [2] read?
A: 6.68 µM (active)

Q: What about the Potency [4] of the same molecule?
A: inactive

Q: What about the Potency [8] of the same molecule?
A: inactive

Q: With `C[C@]12CCC(=O)C[C@@H]1CC[C@@H]1[C@@H]2CC[C@]2(C)C=CC[C@@H]12` as the molecule, how does the Potency [1] read?
A: inactive

Q: And the Potency [3]?
A: inactive

Q: And the Potency [4]?
A: inactive

Q: And the max activation [5]?
A: -0.035% (inactive)

Q: And the Potency [6]?
A: inactive

Q: And the Potency [7]?
A: inactive

Q: With `CCCC1([C@H](O)C/C=C/[C@H]2[C@H](O)CC(=O)[C@@H]2CCCCCCC(=O)OC)CCC1` as the molecule, how does the Potency [2] read?
A: inactive

Q: And the Potency [3]?
A: inactive

Q: What about the PLD induction [8] of the same molecule?
A: 0.112% [at 7.66 µM] (inactive)

Q: With `CN1[C@@H]2CC[C@H]1CC(OC(c1ccccc1)c1ccccc1)C2` (stereo not given in full) as the molecule, how does the Potency [1] read?
A: inactive

Q: What about the Potency [2] of the same molecule?
A: inactive

Q: And the Potency [3]?
A: inactive

Q: What about the Potency [4] of the same molecule?
A: inactive

Q: What about the max activation [5] of the same molecule?
A: -1.01% (inactive) and 0.643% (inactive) and -2.69% (inactive)

Q: And the Potency [6]?
A: inactive and 14.1 µM (active)

Q: And the Potency [7]?
A: inactive

Q: Which results are given for `O=C(Nc1ccc(/C=C/c2ccc(NC(=O)c3cc(S(=O)(=O)O)c4cccnc4c3O)cc2S(=O)(=O)O)c(S(=O)(=O)O)c1)c1cc(S(=O)(=O)O)c2cccnc2c1O`?
A: Potency [3]: inactive; PLD induction [8]: -0.0305% [at 7.66 µM] (inactive)

Q: What does the source list for `CN1[C@@H]2CCC[C@H]1CC(NC(=O)c1nn(C)c3ccccc13)C2` (stereo not given in full)?
A: Potency [2]: inactive; Potency [3]: inactive; Potency [4]: inactive; Potency [8]: inactive

Q: With `CC(CN(C)C)CN1c2ccccc2Sc2ccc(C(F)(F)F)cc21` (stereo not given) as the molecule, how does the Potency [1] read?
A: inactive

Q: What about the Potency [2] of the same molecule?
A: inactive

Q: And the max activation [5]?
A: 2.66% (inactive)

Q: And the Potency [6]?
A: 12.6 µM (active)

Q: And the Potency [7]?
A: 25.1 µM (active)

Q: Which Potency [1] does the source give for `CCNC(=O)[C@@H]1CCCN1C(=O)[C@H](CCCN=C(N)N)NC(=O)[C@H](CC(C)C)NC(=O)[C@@H](Cc1c[nH]c2ccccc12)NC(=O)[C@H](Cc1ccc(O)cc1)NC(=O)[C@H](CO)NC(=O)[C@H](Cc1c[nH]c2ccccc12)NC(=O)[C@H](Cc1cnc[nH]1)NC(=O)[C@@H]1CCC(=O)N1` here?
A: 29.8 µM (active)

Q: And the Potency [2]?
A: inactive

Q: And the Potency [3]?
A: 7.5 µM (active)

Q: What about the max activation [5] of the same molecule?
A: -27.8% (inactive)

Q: What about the Potency [6] of the same molecule?
A: inactive

Q: What about the Potency [7] of the same molecule?
A: inactive

Q: With `CCC(=O)Oc1ccc2c(c1)CC[C@@H]1[C@@H]2CC[C@]2(C)[C@@H](OC(=O)CC)CC[C@@H]12` as the molecule, how does the Potency [1] read?
A: inactive

Q: And the Potency [4]?
A: inactive

Q: What about the Potency [8] of the same molecule?
A: inactive

Q: Which results are given for `CCCCCCCC(=O)CC[C@@H]1[C@@H](C/C=C\CCCC(=O)OC(C)C)[C@@H](O)C[C@H]1O`?
A: Potency [1]: inactive; Potency [4]: inactive; Potency [8]: inactive

Q: With `C[C@]12C=CC(=O)C=C1CC[C@@H]1[C@@H]2[C@@H](O)C[C@@]2(C)[C@H]1CC[C@]2(O)C(=O)COC(=O)CCC(=O)O` as the molecule, how does the Potency [1] read?
A: inactive

Q: What about the Potency [4] of the same molecule?
A: inactive

Q: What about the Potency [8] of the same molecule?
A: inactive

Q: With `CC1(S(=O)(=O)O)CC(=O)c2ccccc2C1=O` (stereo not given) as the molecule, how does the Potency [2] read?
A: 10.6 µM (active)

Q: What about the Potency [8] of the same molecule?
A: inactive

Q: What does the source list for `NCCCC[C@H](NC(=O)[C@@H]1CCCN1C(=O)[C@@H]1CSSC[C@H](NC(=O)CNC(=O)CNC(=O)CN)C(=O)N[C@@H](Cc2ccc(O)cc2)C(=O)N[C@@H](Cc2ccccc2)C(=O)N[C@@H](CCC(N)=O)C(=O)N[C@@H](CC(N)=O)C(=O)N1)C(=O)NCC(N)=O` (H-GGGCYFQNCPKG-NH2; disulfide 4-9)?
A: Potency [1]: inactive; Potency [3]: inactive; Potency [4]: inactive; Potency [8]: inactive

Q: For `COc1ccc(C(=O)Nc2ccccc2CCC2CCCCN2C)cc1` (stereo not given), which Potency [4] is on record?
A: inactive

Q: And the Potency [8]?
A: inactive

Q: Which results are given for `CO[C@H]1[C@@H](O)[C@H](N)[C@@H](O[C@H]2O[C@H]([C@H](C)N)CC[C@H]2N)[C@H](O)[C@@H]1N(C)C(=O)CN`?
A: Potency [1]: inactive; Potency [3]: inactive; Potency [4]: inactive; Potency [8]: inactive

Q: For `COc1cc(NCCCC(C)N)c2ncccc2c1` (stereo not given), which Potency [3] is on record?
A: inactive

Q: And the Potency [8]?
A: inactive

Q: For `CN(C)CC/C=C1/c2ccccc2CSc2ccccc21`, which Potency [1] is on record?
A: inactive

Q: And the Potency [4]?
A: inactive

Q: What about the max activation [5] of the same molecule?
A: -3.65% (inactive)

Q: And the Potency [6]?
A: inactive

Q: And the Potency [7]?
A: inactive

Q: What does the source list for `CC(O)[C@H]1CC[C@H]2[C@@H]3CC[C@@H]4C[C@@H](O)CC[C@]4(C)[C@H]3CC[C@]12C` (stereo not given in full)?
A: Potency [1]: inactive; Potency [2]: inactive; Potency [4]: inactive; max activation [5]: 2.94% (inactive); Potency [6]: inactive; Potency [7]: inactive

Q: What does the source list for `CC1=C(C(=O)OCCN(Cc2ccccc2)c2ccccc2)C(c2cccc([N+](=O)[O-])c2)C(P2(=O)OCC(C)(C)CO2)=C(C)N1` (stereo not given)?
A: Potency [2]: inactive; PLD induction [8]: -1.08% [at 7.66 µM] (inactive)

Q: Which Potency [3] does the source give for `C#C[C@]1(OC(C)=O)CC[C@H]2[C@@H]3CCC4=CC(=O)CC[C@@H]4[C@H]3CC[C@@]21C` here?
A: inactive

Q: What about the Potency [4] of the same molecule?
A: inactive

Q: What about the PLD induction [8] of the same molecule?
A: 1.06% [at 7.66 µM] (inactive)

Q: Which Potency [1] does the source give for `COc1ccc2c(c1)OC(C)(C)C(c1ccccc1)C2c1ccc(OCCN2CCCC2)cc1` (stereo not given) here?
A: inactive

Q: And the max activation [5]?
A: -6.65% (inactive)

Q: And the Potency [6]?
A: inactive

Q: And the Potency [7]?
A: 15.8 µM (active)

— PubChem BioAssay (Tox21)
